The list is not random: actives were taken first. Their share in the collection is about 1.3%.
Gli-Sufu block: Gli-Sufu pathway antagonists, primary screen, luciferase luminescence, Sufu-KO-LIGHT cells, uHTS. hit rate 0.74% among 340,000. inhibition, % at 5 µM. Sufu-KO-LIGHT fibroblasts, Gli luciferase reporter luminescence;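 active means inhibition above about 55%, limit read from the data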;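 further: 0% = DMSO-treated cells and 100% = wells with medium but no cells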
COUP-TFII inh: NR2F2 transcriptional activity inhibitors, primary screen, cell-based, luciferase reporter, HEK293T, luminescence. inhibition, % at 8.6 µM. hit rate 0.7% among 370,000. COUP transcription factor 2 (Homo sapiens), P24468. HEK293T NGFI-A luciferase reporter;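 active means inhibition above a per-plate cutoff, mean inhibition of test wells between control levels plus 3 SD, cut at about 38% in these data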;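 further: cells cotransfected with COUP-TFII expression vector driving the NGFI-A reporter; 0% = median of COUP-TF2 test wells and 100% = reporter-only cells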
SRC2 inh: inhibition of GAL4-SRC2 driven luciferase reporter, primary screen, SRC2 inhibitor project, cell-based, luminescence. Nuclear receptor coactivator 2 (Homo sapiens), Q15596. HEK293 GAL4-SRC2 luciferase reporter. inhibition, % at 9 µM. hit rate 0.17% among 370,000. AID 651957, 2012;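 active means inhibition above the mean inhibition of all tested compounds plus 3 SD, set per campaign, cut at about 52% in these data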;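 further: 0% = DMSO treated cells and 100% = cells given Gossypol at 36 µM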
SRC1 inh: SRC1 coactivator transcriptional activity inhibitors, primary screen, cell-based, luminescence; Nuclear receptor coactivator 1 (Homo sapiens), Q15788; hit rate 0.12% among 360,000; HEK293 GAL4-SRC1 luciferase reporter; inhibition, % at 3.6 µM;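 active means inhibition above the campaign mean plus 3 SD, with each screening campaign given its own cutoff, cut at about 60% in these data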;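 further: 0% = DMSO treated cells and 100% = gossypol at 36 µM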
NCOA3 inh: SRC3 coactivator transcriptional activity inhibitors, primary screen, cell-based, luminescence | hit rate 0.17% among 360,000 | HEK293 GAL4-SRC3 luciferase reporter | Nuclear receptor coactivator 3 (Homo sapiens), Q9Y6Q9 | inhibition, % at 3.6 µM | AID 588352, 2011;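 active means inhibition above a per-campaign cutoff, the mean of all compounds plus 3 SD, cut at about 60% in these data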;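 further: 0% = DMSO-treated cells and 100% = gossypol-treated cells at 36 µM; higher means less SRC3-driven luciferase light from the GAL4 reporter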
LRH-1 inv ag: LRH-1 (NR5A2) inverse agonists, primary screen, cell-based, luminescence, HEK293T, StAR-luciferase reporter | Nuclear receptor subfamily 5 group A member 2 (Homo sapiens), O00482 | LRH-1 transfected, 24 h | inhibition, % at 3.6 µM | hit rate 0.13% among 360,000 | AID 602396, 2012;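 active means inhibition above the mean inhibition of all tested compounds plus 3 SD, cut at about 73% in these data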;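 further: 0% = DMSO wells and 100% = reporter-only cells lacking LRH-1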
Target sequence (O00482 whole entry, looked up): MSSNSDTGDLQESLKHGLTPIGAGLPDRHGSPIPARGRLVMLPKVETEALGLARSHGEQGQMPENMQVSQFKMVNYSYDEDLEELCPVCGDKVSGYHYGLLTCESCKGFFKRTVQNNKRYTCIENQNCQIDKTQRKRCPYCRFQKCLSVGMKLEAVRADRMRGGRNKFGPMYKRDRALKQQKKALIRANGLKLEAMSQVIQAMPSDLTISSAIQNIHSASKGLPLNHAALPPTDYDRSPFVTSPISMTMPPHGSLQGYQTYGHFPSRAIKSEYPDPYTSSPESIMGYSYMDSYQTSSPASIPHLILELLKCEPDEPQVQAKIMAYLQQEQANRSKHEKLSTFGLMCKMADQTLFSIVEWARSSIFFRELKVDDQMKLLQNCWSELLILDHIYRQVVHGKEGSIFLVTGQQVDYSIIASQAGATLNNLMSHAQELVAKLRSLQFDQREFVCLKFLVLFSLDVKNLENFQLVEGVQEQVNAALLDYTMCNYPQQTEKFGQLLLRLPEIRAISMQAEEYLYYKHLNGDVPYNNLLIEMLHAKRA
Gli-Sufu confirm: Gli-SUFU pathway antagonists, confirmation, single concentration, luciferase luminescence, Sufu-KO-LIGHT cells | AID 602428, 2012 | Gli luciferase reporter | inhibition, % at 5 µM | shares compounds with Gli-Sufu block | hit rate 40% among 2,500;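 active means mean inhibition at 5 µM reaching about 45%, limit read from the data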;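 further: plate controls were DMSO-treated cells for no effect and wells lacking cells for full effect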
SufuKO cytotox: cytotoxicity in Sufu-KO-LIGHT cells, confirmation, cytotoxicity control for Gli-SUFU antagonist project, cell-based, ATP luminescence, single concentration; AID 651994, 2013; cytotoxicity, % at 5 µM; shares compounds with Gli-Sufu block; hit rate 32% among 2,500;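 active means mean cytotoxicity at 5 µM above about 25%, limit read from the data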;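 further: cells exposed to compound overnight for roughly 16 to 18 hours; plate controls were DMSO wells with cells for no effect and medium without cells for full effect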
Wnt3a counter: Wnt3a reporter signal inhibition, confirmation, counter-screen for Gli-SUFU antagonist project, Wnt-LIGHT cells, luminescence, single concentration. shares compounds with Gli-Sufu block. Wnt3a-driven luciferase reporter. inhibition, % at 6.25 µM. hit rate 20% among 2,500;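 active means mean inhibition above about 25%, limit read from the data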
VP16 Luc counter: Gal4-VP16 luciferase reporter inhibitors, counter-screen for COUP-TFII antagonist project, cell-based, luminescence, HEK293; shares compounds with COUP-TFII inh; inhibition, % at 8.5 µM; hit rate 25% among 2,500; AID 687007, 2013; in the data active means inhibition above about 13%
NR2F2 inh conf: NR2F2 transcriptional activity inhibitors, confirmation, cell-based, luciferase reporter, HEK293, triplicate | shares compounds with COUP-TFII inh | HEK293 NGFI-A luciferase reporter, luminescence | inhibition, % at 8.5 µM | hit rate 45% among 2,500 | AID 687008, 2013;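 active means mean inhibition over three repeats above a set limit taken from the earlier primary screen, cut at about 38% in these data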;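 further: 100% = cells given the luciferase reporter alone without the COUP-TF2 vector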
Starred values were filed as active, the others as inactive; / = no result given.

SMILES | Gli-Sufu block | COUP-TFII inh | SRC2 inh | SRC1 inh | NCOA3 inh | LRH-1 inv ag | Gli-Sufu confirm | SufuKO cytotox | Wnt3a counter | VP16 Luc counter | NR2F2 inh conf
CCCCN1/C(=C/c2cccc[n+]2C)Sc2cc(NC(C)=O)ccc21 | 10 | -6 | 4 | -12 | -21 | -9 | / | / | / | / | /
CC(=O)c1c(C)[nH]c(C(=O)OCC(=O)Nc2ccc(Cl)cc2[N+](=O)[O-])c1C | 75* | 63* | 32 | 20 | 36 | 44 | 75* | 31* | 24 | 5 | 60*
COc1ccc2cc(-c3cccc4[nH]cc(C)c34)ccc2c1 | / | -15 | -24 | / | / | / | / | / | / | / | /
CCCCOCCCNc1ncnc2c1[nH]c1ccccc12 | 81* | 66* | -15 | 18 | 29 | 44 | 82* | 27* | 17 | 14* | 63*
O=C(CSc1nnc(Cn2nnc3ccccc32)o1)N(Cc1ccc(F)cc1)c1ccccc1 | 68* | 79* | 24 | 29 | 32 | 50 | 57* | 45* | 21 | 0 | 62*
CCC(O)C1CCN(C(=O)c2cc(COc3ccc4ncccc4c3)on2)CC1 (centres undefined) | 73* | 72* | 4 | 24 | 1 | 33 | 65* | 20 | 40* | 5 | 63*
N=c1ccn(CC(=O)c2ccc(-c3ccccc3)cc2)cc1 | 82* | 58* | -10 | 32 | 73* | 59 | 84* | 25 | 30* | 13 | 54*
COc1ccc(-c2c(-c3ccc(O)cc3O)n[nH]c2C(F)(F)F)cc1 | 4 | 16 | -4 | 15 | -13 | 19 | / | / | / | / | /
CC(NC(=O)CC1CCCCC1)c1ccccc1 (centres undefined) | -4 | 5 | 9 | -12 | 6 | 6 | / | / | / | / | /
Cc1nc2ccccn2c1C(=O)NNS(=O)(=O)c1ccc(C(C)(C)C)cc1 | 51 | 46* | 3 | 13 | 13 | 22 | 48* | 27* | 6 | 3 | 34
O=C(NC1CCCCCCC1)c1cc(COc2ccc3ncccc3c2)on1 | 73* | 62* | 31 | 24 | 35 | 42 | 73* | 28* | -12 | 2 | 63*
CCCc1ccc(-c2ccc(/C=C/C(=O)O)cc2)nc1 | 71* | 98* | 88* | 71* | 65* | 78* | 69* | 56* | 91* | 91* | 102*
Cc1cccc(C)c1NC(=S)N(CCN1CCCCCC1)Cc1ccco1 | 52 | 6 | 11 | 8 | 14 | -14 | 29 | 8 | -12 | / | /
CNc1ccccc(-c2ccc3ccccc3n2)c1=O | 54 | -19 | -34 | -91 | -58 | -77 | -76 | 19 | -32 | / | /
Cc1nn(C)c(C)c1CN(C)S(=O)(=O)c1ccc2ccccc2c1 | 75* | 61* | 25 | 14 | 17 | 39 | 78* | 28* | 37* | 2 | 66*
COCCn1c(C)cc(C2=NNC(=Nc3ccc(OC)cc3)SC2)c1C | -2 | / | / | -18 | -13 | 14 | / | / | / | / | /
CC(C)c1ccc(-c2nc3ccccc3s2)cc1 | 64* | 89* | 80* | 82* | 87* | 82* | 82* | 73* | 106* | 68* | 98*
Cc1cc(N2CCCC2=O)cc(C)c1S(=O)(=O)NCCOc1ccc(C(C)(C)C)cc1 | 75* | 44* | 19 | -137 | 26 | -4 | 72* | 44* | -2 | -1 | 19
O=C(NC1CC1)C1=C[C@H](C2CCCCC2)C[C@H](OCCCCO)O1 | -3 | 2 | -13 | -32 | -71 | 2 | / | / | / | / | /
O=C(Cc1ccc(Cl)cc1Cl)Nc1ccncc1Cl | 73* | 40* | 21 | 27 | 21 | 60 | 49* | 23 | 32* | 5 | 42*
O=C(COc1ccccc1)Nc1nnc(S(=O)(=O)N2CCCCC2)s1 | 52 | 5 | -5 | -9 | -20 | -5 | 12 | 21 | -16 | / | /
COc1cccc(CN(C)C(=O)c2cc(COc3ccc4ncccc4c3)on2)c1 | 57* | 73* | 6 | 7 | 28 | 35 | 57* | 20 | 27* | -2 | 56*
COc1cccc(COc2cc3ccccc3nc2C)c1 | 53 | 59* | -8 | 3 | -3 | 28 | 58* | 30* | 15 | -63 | 41*
O=C(NC(c1cccnc1)C(F)(F)F)c1cc(COc2ccc3c(c2)CCCC3)on1 (centres undefined) | 61* | 42* | -34 | -41 | -43 | -41 | 59* | 31* | -95 | -75 | 10
Cc1nn(C)c(C(=O)NCc2ccc(Cl)cc2)c1Cl | 63* | 61* | 18 | 21 | 26 | 40 | 53* | 29* | 20 | 1 | 44*
SMILES | Gli-Sufu block | COUP-TFII inh | SRC2 inh | SRC1 inh | NCOA3 inh | LRH-1 inv ag | Gli-Sufu confirm | SufuKO cytotox | Wnt3a counter | VP16 Luc counter | NR2F2 inh conf
CCOC(=O)N1CCN(C(=O)c2ccc3c(c2)N(CC)CCS3)CC1 | -13 | -1 | -6 | 2 | 1 | 14 | / | / | / | / | /
COc1ccc(COc2ccccc2C(=O)NCc2ccccc2)cc1F | 53 | 41* | 18 | 12 | 13 | 5 | 20 | 15 | 12 | -8 | 2
COc1ccc(CCNC(=O)c2ccc3c(c2)ncn3C2CCCCC2)cc1 | / | -12 | -6 | / | / | / | / | / | / | / | /
O=C1CC2(CCCC2)Oc2ccc(F)cc21 | 2 | 9 | 2 | 1 | -12 | 0 | / | / | / | / | /
CC(C)CNC(=O)OCc1cn(Cc2ccc(C(F)(F)F)cc2)nn1 | / | -1 | -4 | / | / | / | / | / | / | / | /
CCc1ccc(/C=C2\SC(=S)N(CCCC(=O)Nc3ccccc3C(=O)O)C2=O)cc1 | 7 | -6 | 22 | 0 | 1 | 8 | / | / | / | / | /
COc1ccc(S(=O)(=O)NC2CCCCC2)cc1C(=O)N1CCCCC1 | -4 | 15 | 8 | -3 | 14 | 12 | / | / | / | / | /
Cc1ccc(C)c(-c2cc(C(=O)N/N=C/c3cccnc3)c3ccccc3n2)c1 | 52 | 7 | 3 | 5 | 12 | 45 | 19 | 7 | -40 | / | /
